The full data set covers some 7,900 targets. This sample favours those with a hit. About 0.6% of all pairs of compound and target were hits.
How the values were obtained:
Assay in all cases: log2 fold change, soluble protein after heating vs DMSO (PISA); higher = thermal stabilisation; K562 cells, 10 uM, 30 min; active = over 0.2 and 3.5 SD of the protein, either way, in both replicates (recomputed)
[1] = compound: CC1=C(C=C(C=C1)NC(=O)C2=CC(=CC=C2)C(C)(C)C#N)NC3=CC4=C(C=C3)N=CN(C4=O)C
How it was run: (§1)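 K562 cells at 2×10^6 cells/mL were treated for 30 min with 10 μM compound, and aliquots were heated for 3 min over 48°C-58°C before pooling. Extraction used PBS with 0.5% NP-40 at 4°C, and soluble protein was the supernatant after 21,000xg for 90 min, measured by TMTpro 16plex LC-MS/MS with channel sums equalised. Thermal stability values, relative to control samples and from duplicates, are log2 fold changes.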

[2] = compound: CC1=C(C=C(C=C1)NC(=O)C2=CC(=CC=C2)N(C)C)NC(=O)C3=CC=C(C=C3)O
How it was run: as §1

[3] = compound: CC1=CC=C(C=C1)SC2=C3C=C(SC3=CN=C2)C(=O)N
How it was run: as §1

[4] = compound: CC1=NC(=CC=C1)C2=C(N=C(N2)C(C)(C)C)C3=CC4=NC=CN=C4C=C3
How it was run: as §1

Nexturastat A = compound: CCCCN(Cc1ccc(C(=O)NO)cc1)C(=O)Nc1ccccc1 [Nexturastat A]
How it was run: as §1

vemurafenib = compound: CCCS(=O)(=O)Nc1ccc(F)c(C(=O)c2c[nH]c3ncc(-c4ccc(Cl)cc4)cc23)c1F [vemurafenib]
How it was run: as §1

[5] = compound: CCCS(=O)(=O)Nc1ccc(F)c(C(=O)c2c[nH]c3ncc(Cl)cc23)c1F
How it was run: as §1

[6] = compound: CCCc1cc(C)[nH]c(=O)c1CNC(=O)c1cc(-c2ccnc(N3CCN(C)CC3)c2)cc2c1cnn2C(C)C
How it was run: as §1

givinostat = compound: CCN(CC)Cc1ccc2cc(COC(=O)Nc3ccc(C(=O)NO)cc3)ccc2c1 [givinostat]
How it was run: as §1

barasertib = compound: CCN(CCCOc1ccc2c(Nc3cc(CC(=O)Nc4cccc(F)c4)[nH]n3)ncnc2c1)CCOP(=O)(O)O [barasertib]
How it was run: as §1

[7] = compound: CC[C@@H]1C(=O)N(C)c2cnc(Nc3ccc(C(=O)NC4CCN(C)CC4)cc3OC)nc2N1C1CCCC1
How it was run: as §1

volasertib = compound: CC[C@@H]1C(=O)N(C)c2cnc(Nc3ccc(C(=O)N[C@H]4CC[C@H](N5CCN(CC6CC6)CC5)CC4)cc3OC)nc2N1C(C)C [volasertib]
How it was run: as §1

[8] = compound: CC[C@H](C)N1C=C(C2=C(C=C(C=C21)C3=CN=C(C=C3)N4CCNCC4)C(=O)NCC5=C(C=C(NC5=O)C)C)C
How it was run: as §1

epoxomicin = compound: CC[C@H](C)[C@@H](C(=O)N[C@@H]([C@@H](C)O)C(=O)N[C@@H](CC(C)C)C(=O)[C@]1(CO1)C)NC(=O)[C@H]([C@@H](C)CC)N(C)C(=O)C [epoxomicin]
How it was run: as §1

[9] = compound: CCn1c(C(=O)N(C2CC2)C2CC2)cc2c3c(ncn3C)c(Nc3cc(C)n(C)n3)nc21
How it was run: as §1

[10] = compound: CCn1cc(-c2ccnc3[nH]c(-c4cccc(CN(C)C)c4)cc23)c(-c2ccc(NC(=O)N(C)C)cc2)n1
How it was run: as §1

[11] = compound: CN(C)CC(=O)Nc1ccc2[nH]c(=O)c3ccccc3c2c1
How it was run: as §1

rosiglitazone = compound: CN(CCOC1=CC=C(C=C1)C[C@H]2C(=O)NC(=O)S2)C3=CC=CC=N3 (racemic) [rosiglitazone]
How it was run: as §1

[12] = compound: CN1C2=C(C3=C1C(=O)N(N=C3)CC4=CC(=CC=C4)N)SC(=C2)S(=O)C
How it was run: as §1

[13] = compound: CN1CCC(CNc2ccc3ncc(-c4cccc(OC(F)(F)F)c4)n3n2)CC1
How it was run: as §1

Measured: log2 fold change

CCNB1 (UniProt P14635)
Sequence of UniProt P14635 (P14635 whole entry, looked up): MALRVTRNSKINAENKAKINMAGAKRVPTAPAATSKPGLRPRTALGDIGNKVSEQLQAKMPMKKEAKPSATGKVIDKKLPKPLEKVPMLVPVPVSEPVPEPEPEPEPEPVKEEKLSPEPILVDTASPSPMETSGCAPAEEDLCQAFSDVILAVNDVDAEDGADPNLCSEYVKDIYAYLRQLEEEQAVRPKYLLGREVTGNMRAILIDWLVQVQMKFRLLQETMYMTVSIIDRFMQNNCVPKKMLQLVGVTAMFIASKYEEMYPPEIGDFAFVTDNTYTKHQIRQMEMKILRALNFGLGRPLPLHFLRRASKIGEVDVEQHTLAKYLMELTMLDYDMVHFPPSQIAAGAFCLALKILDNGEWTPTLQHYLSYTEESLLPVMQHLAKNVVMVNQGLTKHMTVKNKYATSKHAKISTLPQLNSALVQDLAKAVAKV
inactive: [1] 0.021 | [2] -0.043 | [3] 0.011 | [4] 0 | Nexturastat A 0.017 | vemurafenib 0.03 | [5] 0.008 | [6] -0.033 | givinostat 0.007 | barasertib -0.007 | [7] 0.023 | volasertib 0.026 | [8] -0.027 | epoxomicin 0.083 | [9] -0.007 | [10] -0.004 | [11] 0.012 | rosiglitazone 0.017 | [12] -0.043 | [13] -0.032

COMT (UniProt P21964)
Sequence of UniProt P21964 (P21964 whole entry, looked up): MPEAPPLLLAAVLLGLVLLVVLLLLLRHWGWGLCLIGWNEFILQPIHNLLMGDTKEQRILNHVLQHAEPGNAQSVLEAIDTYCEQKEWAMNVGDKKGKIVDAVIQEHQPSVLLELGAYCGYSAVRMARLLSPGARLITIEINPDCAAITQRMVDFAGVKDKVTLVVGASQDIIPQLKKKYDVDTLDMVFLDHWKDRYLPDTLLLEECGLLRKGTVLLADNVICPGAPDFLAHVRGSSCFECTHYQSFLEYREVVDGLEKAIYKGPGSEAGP
inactive: [1] 0.14 | [2] 0.009 | [3] -0.012 | [4] 0.019 | Nexturastat A 0.036 | vemurafenib 0.011 | [5] 0.002 | [6] 0.005 | givinostat 0.144 | barasertib -0.006 | [7] 0.013 | volasertib 0.073 | [8] 0.01 | epoxomicin -0.023 | [9] -0.021 | [10] -0.01 | [11] 0.005 | rosiglitazone 0.039 | [12] -0.11 | [13] 0.142

CSK (UniProt P41240)
Sequence of UniProt P41240 (P41240 whole entry, looked up): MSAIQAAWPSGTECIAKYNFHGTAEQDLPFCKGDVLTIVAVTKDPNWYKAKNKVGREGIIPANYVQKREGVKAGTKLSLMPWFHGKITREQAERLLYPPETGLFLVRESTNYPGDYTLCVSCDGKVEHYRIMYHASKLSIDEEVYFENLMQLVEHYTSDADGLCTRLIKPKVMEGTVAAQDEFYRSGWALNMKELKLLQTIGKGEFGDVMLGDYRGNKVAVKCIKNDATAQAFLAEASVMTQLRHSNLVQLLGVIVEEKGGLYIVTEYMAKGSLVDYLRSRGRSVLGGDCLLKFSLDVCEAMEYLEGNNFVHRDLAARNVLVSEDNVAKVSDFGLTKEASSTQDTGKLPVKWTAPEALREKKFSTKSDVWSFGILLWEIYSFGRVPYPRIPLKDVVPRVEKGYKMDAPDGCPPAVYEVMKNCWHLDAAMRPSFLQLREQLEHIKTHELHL
inactive: [2] -0.091 | [3] -0.01 | [4] 0.019 | Nexturastat A -0.046 | vemurafenib 0.072 | [5] 0.054 | [6] 0.034 | givinostat 0.035 | barasertib 0.004 | [7] -0.132 | [8] 0.05 | epoxomicin 0.014 | [9] -0.013 | [10] -0.075 | [11] 0.024 | rosiglitazone 0.032 | [12] -0.011 | [13] -0.147
active: [1] 0.325 | volasertib -0.306

COX5B (UniProt P10606)
Sequence of UniProt P10606 (P10606 whole entry, looked up): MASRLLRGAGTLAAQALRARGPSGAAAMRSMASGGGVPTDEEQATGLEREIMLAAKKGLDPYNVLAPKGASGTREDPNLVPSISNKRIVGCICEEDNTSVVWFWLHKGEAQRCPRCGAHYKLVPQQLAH
active: [13] 0.541
inactive: [1] -0.038 | [2] -0.096 | [3] 0.037 | [4] -0.008 | Nexturastat A -0.043 | vemurafenib 0.037 | [5] -0.044 | [6] 0.013 | givinostat 0.065 | barasertib 0.034 | [7] 0.06 | volasertib -0.02 | [8] -0.047 | epoxomicin 0.192 | [9] -0.051 | [10] -0.043 | [11] -0.013 | rosiglitazone -0.01 | [12] -0.037

CLINT1 isoform 3 (UniProt Q14677)
Sequence of UniProt Q14677 (Q14677 whole entry, looked up): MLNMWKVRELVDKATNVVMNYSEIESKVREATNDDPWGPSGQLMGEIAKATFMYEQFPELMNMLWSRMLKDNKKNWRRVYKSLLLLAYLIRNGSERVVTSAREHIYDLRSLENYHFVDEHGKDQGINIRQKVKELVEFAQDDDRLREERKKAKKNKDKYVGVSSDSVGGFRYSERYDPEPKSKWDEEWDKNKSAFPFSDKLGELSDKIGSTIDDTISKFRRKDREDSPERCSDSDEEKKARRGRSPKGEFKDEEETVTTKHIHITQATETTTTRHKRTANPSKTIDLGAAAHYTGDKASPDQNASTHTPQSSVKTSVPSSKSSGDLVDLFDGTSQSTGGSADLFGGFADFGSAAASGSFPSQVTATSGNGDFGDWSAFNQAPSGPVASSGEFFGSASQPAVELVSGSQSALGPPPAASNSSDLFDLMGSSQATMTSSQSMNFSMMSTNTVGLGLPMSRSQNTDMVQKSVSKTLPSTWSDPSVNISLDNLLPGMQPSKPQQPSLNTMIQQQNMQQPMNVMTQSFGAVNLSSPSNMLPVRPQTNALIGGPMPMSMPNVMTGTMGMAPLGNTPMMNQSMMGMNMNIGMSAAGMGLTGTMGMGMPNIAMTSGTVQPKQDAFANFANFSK
inactive: [1] -0.082 | [2] -0.001 | [3] -0.094 | [4] -0.09 | Nexturastat A 0.122 | vemurafenib -0.049 | [5] -0.073 | [6] -0.019 | givinostat -0.01 | barasertib -0.047 | [7] 0.17 | volasertib 0.047 | [8] -0.01 | epoxomicin -0.038 | [9] -0.006 | [10] 0.042 | [11] -0.06 | rosiglitazone -0.055 | [12] 0.075
active: [13] 0.259

COMMD1 (UniProt Q8N668)
Sequence of UniProt Q8N668 (Q8N668 whole entry, looked up): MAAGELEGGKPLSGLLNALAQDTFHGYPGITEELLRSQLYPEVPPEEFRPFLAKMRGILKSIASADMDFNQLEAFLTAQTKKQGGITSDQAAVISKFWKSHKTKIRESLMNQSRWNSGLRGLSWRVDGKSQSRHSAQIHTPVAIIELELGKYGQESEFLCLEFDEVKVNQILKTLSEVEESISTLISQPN
inactive: [1] 0.037 | [2] -0.064 | [3] -0.048 | [4] 0.056 | Nexturastat A 0.011 | vemurafenib -0.038 | [5] 0.097 | [6] 0.056 | givinostat 0.122 | barasertib 0.057 | [7] -0.029 | volasertib -0.041 | [8] 0.054 | epoxomicin -0.071 | [9] -0.063 | [10] 0.157 | [11] 0.019 | rosiglitazone 0.016 | [13] 0.295

CALB1 (UniProt P05937)
active: [13] -0.282
inactive: [1] -0.004 | [2] 0.032 | [3] 0.027 | [4] 0.042 | Nexturastat A -0.023 | vemurafenib 0.057 | [5] 0.019 | [6] 0.011 | givinostat -0.031 | barasertib 0.037 | [7] -0.123 | volasertib -0.092 | [8] -0.007 | epoxomicin 0.043 | [9] 0.003 | [10] 0.05 | [11] 0.016 | rosiglitazone 0.027 | [12] -0.039

CDCA2 (UniProt Q69YH5)
Sequence of UniProt Q69YH5 (Q69YH5 whole entry, looked up): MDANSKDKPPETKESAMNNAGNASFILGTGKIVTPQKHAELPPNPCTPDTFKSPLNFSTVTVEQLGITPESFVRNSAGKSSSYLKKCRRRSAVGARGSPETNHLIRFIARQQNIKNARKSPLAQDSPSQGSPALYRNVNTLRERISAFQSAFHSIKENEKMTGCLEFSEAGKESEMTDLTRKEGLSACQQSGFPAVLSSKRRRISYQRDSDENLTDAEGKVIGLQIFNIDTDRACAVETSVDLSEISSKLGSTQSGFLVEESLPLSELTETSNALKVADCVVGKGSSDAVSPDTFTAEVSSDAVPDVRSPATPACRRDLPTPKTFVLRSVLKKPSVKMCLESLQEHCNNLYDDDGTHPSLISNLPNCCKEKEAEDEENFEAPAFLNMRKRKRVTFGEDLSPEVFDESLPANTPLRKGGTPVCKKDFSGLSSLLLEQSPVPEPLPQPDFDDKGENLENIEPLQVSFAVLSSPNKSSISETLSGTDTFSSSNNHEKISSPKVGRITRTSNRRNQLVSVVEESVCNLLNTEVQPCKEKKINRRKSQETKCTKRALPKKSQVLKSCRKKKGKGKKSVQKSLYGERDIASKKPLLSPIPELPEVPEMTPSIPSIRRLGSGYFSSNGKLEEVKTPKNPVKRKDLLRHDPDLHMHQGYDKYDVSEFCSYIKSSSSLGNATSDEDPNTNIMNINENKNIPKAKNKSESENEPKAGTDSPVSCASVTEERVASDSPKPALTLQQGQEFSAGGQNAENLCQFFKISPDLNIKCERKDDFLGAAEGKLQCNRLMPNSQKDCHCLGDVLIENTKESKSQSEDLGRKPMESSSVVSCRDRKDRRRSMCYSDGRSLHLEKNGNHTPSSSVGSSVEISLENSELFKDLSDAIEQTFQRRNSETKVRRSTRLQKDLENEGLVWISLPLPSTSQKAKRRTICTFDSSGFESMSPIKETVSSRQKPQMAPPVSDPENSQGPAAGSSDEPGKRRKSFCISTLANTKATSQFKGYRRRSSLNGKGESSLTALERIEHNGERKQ
inactive: [1] -0.134 | [2] 0.033 | [3] -0.047 | [4] -0.299 | vemurafenib -0.009 | [5] -0.043 | [6] -0.027 | givinostat 0.382 | [7] 0.193 | volasertib 0.275 | [8] -0.131 | epoxomicin -0.025 | [9] 0.015 | [10] 0.152 | [11] -0.038 | [13] 0.205
active: Nexturastat A 0.638

C22orf39 (UniProt Q6P5X5)
inactive: [1] -0.033 | [2] 0.059 | [3] -0.058 | [4] -0.008 | Nexturastat A -0.024 | [5] 0.205 | [6] 0.017 | givinostat 0.044 | barasertib -0.042 | volasertib 0.134 | [8] -0.042 | epoxomicin 0.081 | [9] -0.08 | rosiglitazone -0.119 | [12] 0.043

CRYM-AS1 (UniProt A6NIL9)
inactive: [1] 0.239 | [2] -0.066 | [4] -0.224 | Nexturastat A 0.332 | vemurafenib 0.161 | [6] -0.049 | givinostat 0.189 | barasertib -0.036 | [7] -0.04 | [8] 0.233 | epoxomicin -0.107 | [9] 0.104 | [10] -0.029 | [11] 0.089 | rosiglitazone -0.068 | [12] 0.04
active: [13] -0.714

CLN8 (UniProt Q9UBY8)
Sequence of UniProt Q9UBY8 (Q9UBY8 whole entry, looked up): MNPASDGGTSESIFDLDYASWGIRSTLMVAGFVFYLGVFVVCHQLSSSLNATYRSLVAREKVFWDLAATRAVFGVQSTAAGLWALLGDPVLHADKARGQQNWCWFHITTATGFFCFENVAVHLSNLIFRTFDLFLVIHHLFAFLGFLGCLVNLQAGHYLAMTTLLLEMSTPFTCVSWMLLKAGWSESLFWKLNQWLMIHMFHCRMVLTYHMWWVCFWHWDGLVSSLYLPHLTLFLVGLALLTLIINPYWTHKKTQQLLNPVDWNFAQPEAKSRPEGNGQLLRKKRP
inactive: [1] -0.018 | [2] 0.081 | [3] -0.085 | vemurafenib -0.001 | [5] -0.109 | [6] -0.132 | givinostat -0.086 | barasertib 0.051 | [7] 0.069 | volasertib 0.001 | [8] 0.077 | [9] -0.101 | [10] 0.005 | [11] 0.145 | rosiglitazone 0.327 | [12] 0.135 | [13] 0.191

C15orf41 (UniProt Q9Y2V0)
inactive: [1] 0.022 | [2] -0.026 | [3] -0.017 | [4] -0.002 | Nexturastat A -0.006 | vemurafenib 0.015 | [5] 0.032 | givinostat -0.012 | [7] -0.04 | volasertib -0.188 | epoxomicin -0.165 | [9] -0.023 | [11] -0.022 | [12] 0.019 | [13] 0.001
active: [10] -0.333

CORO2A (UniProt Q92828)
Sequence of UniProt Q92828 (Q92828 whole entry, looked up): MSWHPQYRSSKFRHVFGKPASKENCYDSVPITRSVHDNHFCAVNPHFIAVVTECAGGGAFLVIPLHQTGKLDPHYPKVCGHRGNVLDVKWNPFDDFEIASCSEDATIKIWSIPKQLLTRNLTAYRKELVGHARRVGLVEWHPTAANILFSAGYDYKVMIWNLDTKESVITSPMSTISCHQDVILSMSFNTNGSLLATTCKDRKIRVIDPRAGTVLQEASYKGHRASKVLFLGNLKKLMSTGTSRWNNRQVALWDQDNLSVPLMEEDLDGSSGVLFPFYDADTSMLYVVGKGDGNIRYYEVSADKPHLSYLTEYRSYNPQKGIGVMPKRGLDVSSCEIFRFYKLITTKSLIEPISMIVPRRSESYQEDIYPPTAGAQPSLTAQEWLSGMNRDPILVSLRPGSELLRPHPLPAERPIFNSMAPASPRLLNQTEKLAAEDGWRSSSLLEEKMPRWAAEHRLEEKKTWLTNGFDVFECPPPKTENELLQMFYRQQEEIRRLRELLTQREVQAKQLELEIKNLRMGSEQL
inactive: [1] 0.014 | [2] 0.157 | [3] 0.01 | vemurafenib 0.063 | [5] 0.054 | [6] 0.026 | givinostat 0.002 | barasertib 0.065 | [7] 0.164 | volasertib -0.075 | [8] 0.01 | [9] -0.016 | [10] 0 | [11] -0.038 | rosiglitazone 0.011 | [12] -0.022 | [13] -0.096

CDK19 (UniProt Q9BWU1)
inactive: [1] -0.032 | [2] 0.212 | [3] 0.246 | Nexturastat A -0.039 | vemurafenib 0.057 | [5] -0.026 | [6] -0.109 | givinostat -0.133 | [7] 0.016 | volasertib -0.064 | [8] 0.069 | epoxomicin -0.114 | [9] 0.038 | [10] -0.1 | [11] -0.068 | [12] 0.003 | [13] 0.456

COG2 (UniProt Q14746)
Sequence of UniProt Q14746 (Q14746 whole entry, looked up): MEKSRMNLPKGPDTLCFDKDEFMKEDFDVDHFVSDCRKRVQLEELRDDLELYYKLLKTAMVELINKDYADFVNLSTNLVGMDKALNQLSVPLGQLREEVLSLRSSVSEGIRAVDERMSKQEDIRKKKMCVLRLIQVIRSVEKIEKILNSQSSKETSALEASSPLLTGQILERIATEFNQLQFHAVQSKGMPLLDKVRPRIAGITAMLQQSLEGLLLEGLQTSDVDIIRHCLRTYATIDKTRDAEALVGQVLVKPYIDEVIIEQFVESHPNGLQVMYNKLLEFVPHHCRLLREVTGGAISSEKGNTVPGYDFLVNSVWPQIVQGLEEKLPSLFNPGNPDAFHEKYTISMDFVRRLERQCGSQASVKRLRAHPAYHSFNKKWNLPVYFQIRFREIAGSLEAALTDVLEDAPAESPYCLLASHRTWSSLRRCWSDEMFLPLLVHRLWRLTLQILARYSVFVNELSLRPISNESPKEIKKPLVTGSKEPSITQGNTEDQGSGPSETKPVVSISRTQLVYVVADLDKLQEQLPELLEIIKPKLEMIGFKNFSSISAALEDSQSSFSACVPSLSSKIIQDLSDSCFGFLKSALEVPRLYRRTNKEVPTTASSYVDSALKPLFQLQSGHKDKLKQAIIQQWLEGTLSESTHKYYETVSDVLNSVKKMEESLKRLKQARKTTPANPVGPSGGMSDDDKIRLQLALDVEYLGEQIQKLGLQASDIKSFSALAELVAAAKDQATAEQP
inactive: [1] -0.064 | [2] 0 | [4] 0.096 | Nexturastat A 0.432 | [6] -0.59 | givinostat 0.048 | [7] -0.173 | [8] -0.357 | epoxomicin 0.008 | [9] 0.076 | [12] 0.302

C6orf120 (UniProt Q7Z4R8)
Sequence of UniProt Q7Z4R8 (Q7Z4R8 whole entry, looked up): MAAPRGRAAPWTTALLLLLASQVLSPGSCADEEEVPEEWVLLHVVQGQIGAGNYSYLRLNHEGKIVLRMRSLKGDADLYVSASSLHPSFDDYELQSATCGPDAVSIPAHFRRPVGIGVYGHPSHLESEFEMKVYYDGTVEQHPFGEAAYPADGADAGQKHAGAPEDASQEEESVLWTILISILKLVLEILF
inactive: [1] -0.054 | [2] 0.045 | [3] 0.018 | [4] -0.094 | vemurafenib -0.035 | [5] 0.069 | givinostat -0.011 | barasertib 0.017 | [7] 0.066 | volasertib -0.101 | [8] 0.019 | [9] 0.095 | [11] -0.155 | rosiglitazone 0.06 | [12] -0.245

CHST10 (UniProt O43529)
inactive: [1] 0.067 | [2] -0.096 | [3] -0.092 | [4] -0.052 | Nexturastat A 0.05 | [5] -0.015 | [6] -0.097 | givinostat 0.069 | barasertib -0.025 | volasertib -0.146 | [8] 0.002 | epoxomicin -0.019 | [9] -0.043 | [10] -0.021 | rosiglitazone 0.081 | [13] -0.108

CDK17 isoform 2 (UniProt Q00537)
inactive: [1] 0.105 | [3] 0.061 | [4] -0.051 | Nexturastat A 0.172 | vemurafenib -0.098 | [5] -0.085 | [6] 0.042 | givinostat 0.003 | barasertib 0.055 | [7] -0.153 | volasertib -0.079 | epoxomicin 0.07 | [9] 0.032 | [10] -0.012 | [11] 0.046 | rosiglitazone 0.038 | [12] 0.022 | [13] 0.051

Source: the supplement of paper PMC10849652
